This is an account of results in PubChem BioAssay (NCATS).

Each structure is given as a SMILES string. Inconclusive results are not listed. Active and inactive are the calls of the source. Calls follow the shape of the dose curve; as a rule, active = well fitted inhibition curve with a large enough effect; inconclusive = small, poorly fitted or top-dose-only effect; inactive = no such curve, though single readings can be large or run the other way.
Potency is read from the fitted curve at half-maximal effect.

System in one assay: not listed separately
The experiment in a line: ZIKV-mCherry secondary qHTS for Zika virus inhibitors (AID 1347158). The conditions noted are these: Vero cells, ZIKV-mCherry infection imaging, 48-72 h; series mostly up to 49.2 µM. An excerpt:
Assay Submitters (PI): Avindra Nath, Ph.D., National Institute of Neurological Disorders and Stroke (NINDS), Bethesda, MD Radhakrishnan Padmanabhan, Ph.D., Georgetown University (GU), Washington D.C. Zika Virus causes congenital defects, including microcephaly and is associated with Guillain-Barre syndrome, eningoencephalitis and myelitis in infected adult. […] Using a target-based approach, we hope to establish a screening paradigm to uncover novel, cell-active NS2B-NS3 protease (Zika Virus) specific inhibitors from NCATS' collection of small molecules using qHTS. […] Four assay panel was created to identify potential Zika Virus inhibitors. Namely, (1) GU unlinked NS2B-NS3 AMC tagged protease qHTS, (2) GU unlinked NS2B-NS3 Rhodamine tagged protease qHTS, (3) NINDS linked NS2B-NS3 AMC tagged protease qHTS, (4) NINDS linked NS2B-NS3 Rhodamine tagged protease qHTS. Active compounds were re-acquired and re-screened to confirm inhibition. Inhibitors were further screened against various confirmatory and counterscreens in dose response format. […] A DAPI (mCherry counterscreen) which determine Vero cell toxicity was used to exclude false positive compounds. […] Early Translation Branch (ETB) National Center for Advancing Translational Sciences (NCATS), Rockville, MD National Institute of Health (NIH), Bethesda, Maryland
384 well ZIKV-mCherry Assay: We have developed a new orthogonal imaging assay in 384-well plate format, which uses recombinant virus ZIKV-mCherry in Vero cells. Briefly, 30 microL of Vero cells derived from a green monkey cell line, were dispensed by Multidrop Dispenser into a clear solid bottom black 384 well plate (ultracarrier, Perkin Elmer LifeSciences) at a concentration of 5,000 cells per well. The plate was incubated overnight in a CO2 incubator at 37 degrees C. Compounds were delivered as a 126 nL DMSO solution by Kalypsys pintool transfer. Following compound transfer, 10 microL of ZIKV-mCherry was added at an MOI of 1 and incubated in a CO2 incubator for 48-72 hrs at 37 degrees C. After sufficient incubation of infected cells in test plates, 8 microL of 32% PFA was dispensed into assay plates to fix cells and incubated for 20 min at room temperature. Plates were washed 3 times with PBS using BioTek EL406 microplate washer/dispenser. After washing, 30 microL of PBS with 0.01% TX-100 containing Hoechst dye was dispensed into the each well of the plates for nuclear staining. 384-well plates were imaged on an automated, widefield high content imager (INCell 2200, GE Healthcare) using a 10x/0.45 NA lens and standard DAPI (nuclear stain) and mCherry (cy5) excitation and emission filters. The TIFFs were quantitated using the canned Multi Target Analysis protocol (GE Investigator Workstation software v3.7.2). Briefly, nuclei from the DAPI channel were identified using top hat segmentation and a sensitivity setting of 96 and minimum size area of 35 microm2. A recombinant Zika viral infection was monitored in the Cy5 channel (cells) using a 2 microm collar dilation from the nuclear bitmap. mCherry objects with an average nuclear RFU intensity above 450 (3 stdev above mean negative control wells) were considered "mcherry positive" and data was analyzed by percent infection rate.
A general note: In qHTS, concentration-response curves come from the screen itself.
On to `O=C(O)Cc1ccc2oc(-c3ccc(NC(=O)/C=C/c4ccc(Br)cc4)c(F)c3)nc2c1`, for which the Potency entry was “inactive”.

In the case of `CC(C)c1cccc2c(-c3ccccc3)cc(-c3ccc(-c4ccc(C(=O)O)cc4)[nH]3)nc12`, the Potency is 7.08 µM (active).

Regarding `COc1ccc(Cl)c(Nc2nc3ccccc3nc2NS(=O)(=O)c2cccc(NC(=O)C(C)(C)N)c2)c1`, the Potency is 15.8 µM (active).

Consider `O=C(Nc1ccc(S(=O)(=O)Nc2nccs2)cc1)C(c1ccccc1)c1ccccc1`, for which the Potency result is “inactive”.

Turning to `CC1(C)CC2=C3C=CC4C5(C)CCC(O)C(C)(C)C5CCC4(C)C3(C)CCC2(C)C(O)C1` (stereo not drawn), the Potency result was “inactive”.

The test system of another assay is Zika virus NS2B-NS3 protease (unlinked complex). As to the kind of experiment: Primary screen GU Rhodamine qHTS for Zika virus inhibitors: Unlinked NS2B-NS3 protease assay (AID 1347159). Also: nearly all actives have a fitted effect of over 60% in size. Particulars: Recombinant ZIKV NS2B-NS3 protease, Rhodamine110 substrate fluorescence; series mostly up to 107 µM. In short, it runs like this: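 In dose–response format, inhibition of unlinked protease (25 nM) was measured with 1.5 microM bis-peptide Rhodamine110 substrate. Aprotinin served as the intraplate control.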
For the compound `CC(C)(C)Nc1nc2cc(Cl)c(Cl)cc2nc1S(C)(=O)=O`, the Potency was 89.1 µM (active).

Regarding `COc1ccc(N2CCOCC2)c2sc(NC(=O)N3CCC(C)(O)CC3)nc12`, the Potency entry is “inactive”.

For `Cc1ccc(NC(=O)Nc2cc(C(F)(F)F)ccc2F)cc1Nc1ccc2c(c1)NC(=O)/C2=C\c1ccc[nH]1`, the Potency was 39.8 µM (active).

`O=C(O)/C=C/c1ccc(-c2ccc(O)c(C34CC5CC(CC(C5)C3)C4)c2)cc1`: the Potency is 2.24 µM (active).

Turning to `COc1cc(Nc2nc3ccccc3nc2NS(=O)(=O)c2ccc(NC(=O)c3ccc(OC)c(C)c3)cc2)cc(OC)c1`, the Potency was 2.82 µM (active).

For the compound `CC(C)[N+]1(C)C2CCC1CC(OC(=O)C(CO)c1ccccc1)C2` (stereo not drawn), the Potency entry was “inactive”.

For `CCc1c(-c2ccccc2)c(-c2ccccc2)nn1-c1ccccc1-c1cccc(OCC(=O)O)c1`, the Potency was 6.31 µM (active).

Take `O=C1NC(Cc2c[nH]c3ccccc23)C(=O)NC1Cc1c[nH]c2ccccc12` (stereo not drawn): the Potency entry is “inactive”.

In the case of `CC1(C)CCC(C)(C)c2cc(C3(c4ccc(C(=O)O)cc4)OCCO3)ccc21`, the Potency is 10 µM (active).

In the case of `C=C[C@H]1[C@H](O[C@@H]2O[C@H](CO)[C@@H](O)[C@H](O)[C@H]2O)OC=C(C(=O)OC)[C@H]1CCOC(=O)c1cc(O)c(O)c(O)c1`, the Potency was 15.8 µM (active).

For `O=C(O)Cc1ccc2oc(-c3ccc(NC(=O)/C=C/c4ccc(Br)cc4)c(F)c3)nc2c1`, the Potency is 3.16 µM (active).

In the case of `N#CC(c1ccnc(OCc2ccc(CN3CCOCC3)cc2)n1)c1nc2ccccc2s1` (stereo not drawn), the Potency is 3.98 µM (active).

Take `CC(C)c1cccc2c(-c3ccccc3)cc(-c3ccc(-c4ccc(C(=O)O)cc4)[nH]3)nc12`: the Potency is 3.55 µM (active).

For `O=C(O)c1ccccc1NC(=O)N1CCC(c2ccccc2C(F)(F)F)CC1`, the Potency was 22.4 µM (active).

Regarding `COc1ccc(C(=O)n2c(C)c(Cc3cccc(O[C@@H](C)C(=O)O)c3)c3cc(OC(F)(F)F)ccc32)cc1`, the Potency is 3.16 µM (active).

`Cc1cc(C(=O)N2CCCCc3ccccc32)ccc1CNC(=O)N1CCC[C@H]1C(=O)N(C)C`: the Potency result was “inactive”.

For `COc1ccc(C(=O)C2CCN(CC(=O)N(Cc3nc4c(c(=O)[nH]3)COCC4)CC3CC3)CC2)cc1`, the Potency entry was “inactive”.

As for `O=C(O)CC1CCC(c2ccc(-c3ccc4nc(C(=O)NCc5ccc(OC(F)(F)F)cc5)cn4c3)cc2)CC1` (stereo not drawn), the Potency was 2.51 µM (active).

On to `CC1(C)[C@@H](O)CC[C@]2(C)[C@H]3CC=C4[C@@H]5C[C@](C)(C(=O)O)CC[C@]5(C)CC[C@@]4(C)[C@]3(C)CC[C@@H]12`, for which the Potency is 7.08 µM (active).

Take `CC(C)C(N)C(=O)OCCOCn1cnc2c(=O)[nH]c(N)nc21` (stereo not drawn): the Potency entry was “inactive”.

With `CC1=C(C(=O)OCc2ccccc2)C(c2ccc(-c3ccccc3)cc2)NC(=O)N1CCCCCC(=O)O` (stereo not drawn), the Potency is 3.16 µM (active).

As to `CC(=O)O[C@H]1C(=O)[C@@]2(C)[C@H]([C@H](OC(=O)c3ccccc3)[C@]3(O)C[C@H](OC(=O)[C@H](O)[C@@H](NC(=O)c4ccccc4)c4ccccc4)C(C)=C1C3(C)C)[C@]1(OC(C)=O)CO[C@@H]1C[C@@H]2O`, the Potency result is “inactive”.

For the compound `COc1ccc(Cl)c(Nc2nc3ccccc3nc2NS(=O)(=O)c2cccc(NC(=O)C(C)(C)N)c2)c1`, the Potency was 7.94 µM (active).

As for `CC/C=C\CC1C(=O)C=CC1(CCCCCCCC(=O)O)OC(C)=O` (stereo not drawn), the Potency is 7.08 µM (active).

With `O=C(Nc1ccc(S(=O)(=O)Nc2nccs2)cc1)C(c1ccccc1)c1ccccc1`, the Potency was 6.31 µM (active).

`CC1(C)CC[C@]2(C(=O)O)CC[C@]3(C)C(=CCC4[C@@]5(C)C[C@@H](O)[C@H](O)C(C)(C)C5CC[C@]43C)C2C1` (stereo partly drawn): the Potency was 14.1 µM (active).

Turning to `CC1(C)CC2=C3C=CC4C5(C)CCC(O)C(C)(C)C5CCC4(C)C3(C)CCC2(C)C(O)C1` (stereo not drawn), the Potency was 15.8 µM (active).

Turning to `CCc1cc(CN2CC(C(=O)O)C2)sc1-c1noc(-c2ccc(Oc3ccccc3)cc2)n1`, the Potency is 3.98 µM (active).

In the case of `C#CCN(Cc1cc2c(=O)[nH]c(C)nc2cc1Br)c1ccc(C(=O)NCc2cccnc2)cc1`, the Potency was 39.8 µM (active).

`CCCCCCOc1cc2c(cc1N(C)c1ncc(C(=O)O)cn1)C(C)(C)CCC2(C)C`: the Potency was 3.98 µM (active).

Take `OC/C=C/C=C/[C@H]1Cc2cc(O)cc(O)c2O1`: the Potency was 39.8 µM (active).

The next assay has as its system Zika virus NS2B-NS3 protease (linked construct). The experiment in a line: Primary screen NINDS Rhodamine qHTS for Zika virus inhibitors (AID 1347160). Also: nearly all actives have a fitted effect of over 55% in size. Particulars: purified NS2B-NS3 protease, Rhodamine110 substrate fluorescence; series mostly up to 57.1 µM. In short, it runs like this: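 Each compound, titrated, sat 15 min with 25 nM linked protease before 1.5 microM Rhodamine110 substrate went in. Fluorescence gain over the next 15 min, in pH 8.0 Tris with Tween 20, gave Hill-fitted curves.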
On to `CC(C)(C)Nc1nc2cc(Cl)c(Cl)cc2nc1S(C)(=O)=O`, for which the Potency entry was “inactive”.

Consider `O=C(O)/C=C/c1ccc(-c2ccc(O)c(C34CC5CC(CC(C5)C3)C4)c2)cc1`, for which the Potency is 2.24 µM (active).

On to `COc1cc(Nc2nc3ccccc3nc2NS(=O)(=O)c2ccc(NC(=O)c3ccc(OC)c(C)c3)cc2)cc(OC)c1`, for which the Potency is 8.91 µM (active).

In the case of `CC(C)[N+]1(C)C2CCC1CC(OC(=O)C(CO)c1ccccc1)C2` (stereo not drawn), the Potency result was “inactive”.

For `CCc1c(-c2ccccc2)c(-c2ccccc2)nn1-c1ccccc1-c1cccc(OCC(=O)O)c1`, the Potency was 3.55 µM (active).

Consider `CC1(C)CCC(C)(C)c2cc(C3(c4ccc(C(=O)O)cc4)OCCO3)ccc21`, for which the Potency was 5.62 µM (active).

For `C=C[C@H]1[C@H](O[C@@H]2O[C@H](CO)[C@@H](O)[C@H](O)[C@H]2O)OC=C(C(=O)OC)[C@H]1CCOC(=O)c1cc(O)c(O)c(O)c1`, the Potency was 8.91 µM (active).

Consider `O=C(O)Cc1ccc2oc(-c3ccc(NC(=O)/C=C/c4ccc(Br)cc4)c(F)c3)nc2c1`, for which the Potency is 3.16 µM (active).

In the case of `N#CC(c1ccnc(OCc2ccc(CN3CCOCC3)cc2)n1)c1nc2ccccc2s1` (stereo not drawn), the Potency was 7.94 µM (active).

`C=CC/C=C\C/C=C\CCCCCCCc1cccc(O)c1C(=O)O`: the Potency was 3.98 µM (active).

`O=C(N/N=C/c1ccc(O)c(O)c1)c1cc2ccccc2cc1O`: the Potency is 5.01 µM (active).

Turning to `CC(C)c1cccc2c(-c3ccccc3)cc(-c3ccc(-c4ccc(C(=O)O)cc4)[nH]3)nc12`, the Potency was 7.08 µM (active).

For `CC[C@]1(O)CC2CN(CCc3c([nH]c4ccccc34)[C@@](C(=O)OC)(c3cc4c(cc3OC)N(C)[C@H]3[C@@](O)(C(=O)OC)[C@H](OC(C)=O)[C@]5(CC)C=CCN6CC[C@]43[C@@H]65)C2)C1` (stereo partly drawn), the Potency entry was “inactive”.

`CC1=C(C(=O)OCc2ccccc2)C(c2ccc(-c3ccccc3)cc2)NC(=O)N1CCCCCC(=O)O` (stereo not drawn): the Potency is 7.94 µM (active).

For `CC(=O)O[C@H]1C(=O)[C@@]2(C)[C@H]([C@H](OC(=O)c3ccccc3)[C@]3(O)C[C@H](OC(=O)[C@H](O)[C@@H](NC(=O)c4ccccc4)c4ccccc4)C(C)=C1C3(C)C)[C@]1(OC(C)=O)CO[C@@H]1C[C@@H]2O`, the Potency entry is “inactive”.

With `COc1ccc(Cl)c(Nc2nc3ccccc3nc2NS(=O)(=O)c2cccc(NC(=O)C(C)(C)N)c2)c1`, the Potency was 5.01 µM (active).

As to `O=C(Nc1ccc(S(=O)(=O)Nc2nccs2)cc1)C(c1ccccc1)c1ccccc1`, the Potency was 7.08 µM (active).

Regarding `CC1(C)CC[C@]2(C(=O)O)CC[C@]3(C)C(=CCC4[C@@]5(C)C[C@@H](O)[C@H](O)C(C)(C)C5CC[C@]43C)C2C1` (stereo partly drawn), the Potency was 10 µM (active).

For `CC1(C)CC2=C3C=CC4C5(C)CCC(O)C(C)(C)C5CCC4(C)C3(C)CCC2(C)C(O)C1` (stereo not drawn), the Potency was 8.91 µM (active).

Consider `C#CCN(Cc1cc2c(=O)[nH]c(C)nc2cc1Br)c1ccc(C(=O)NCc2cccnc2)cc1`, for which the Potency result was “inactive”.

`CCCCCCOc1cc2c(cc1N(C)c1ncc(C(=O)O)cn1)C(C)(C)CCC2(C)C`: the Potency was 7.94 µM (active).

Turning to `OC/C=C/C=C/[C@H]1Cc2cc(O)cc(O)c2O1`, the Potency result was “inactive”.
